The list is not random: actives were taken first. Their share in the collection is about 1.9%.
Efa HMGR inh: inhibitors of E. faecalis class II HMGR, primary screen, biochemical, Enterococcus faecalis. HMG-CoA reductase (Enterococcus faecalis, mvaE). purified E. faecalis HMGR, NADPH absorbance 340 nm kinetic. inhibition, % at 10 µM. 190,000 tested, 0.41% active;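 active = inhibition above a set limit, the median over all tested compounds plus 3 SD, cut at about 9.5% in these data; inconclusive = no clear call, values can overlap the other calls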;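 note: enzyme runs in reverse so mevalonate oxidation gives rising NADPH absorbance; 0% = complete reaction with DMSO and 100% = background rate lacking mevalonate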
Autophagy HCS: autophagy modulators in MEF cells, primary screen, imaging, high-content, MEF GFP-LC3; AID 463193, 2010; calls only at 10 µM (by protocol); 190,000 tested, 0.98% active; MEF GFP-LC3 puncta imaging; test concentration mostly 10 µM;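 active = percentage of spot-positive cells more than 3 SD above its plate mean, without a fluorescence outlier flag or 80% toxicity; inconclusive = no clear call, values can overlap the other calls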;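 note: spot-positive cell cutoff set from DMSO-treated cells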
INS promoter inh: inhibitors of insulin promoter-driven GFP, primary screen, imaging, TRM-6 cells (human fetal islet line), eGFP reporter, cell count. reporter expression induced with tamoxifen. inhibition, % at 2 µM. 130,000 tested, 0.9% active. AID 1273, 2008;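 active = inhibition above the mean plus 3 SD, with well images judged a real hit on visual review, cut at about 60% in these data, passing the limit was not always enough; inconclusive = inhibition over the cutoff but images rejected on review; inactive = inhibition not above the cutoff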
Insulin prom up: insulin promoter activators in MIN6 cells, imaging, high-content screening, mouse beta cells; AID 1625, 2009; 190,000 tested, 0.3% active; MIN6 insulin promoter-GFP reporter; stronger effect = higher value; z-score at 5 µM;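 active = z-score above 3 at 5 µM with at least 500 cells counted in the well; inconclusive = wells under 500 cells, flagged as cytotoxic or low count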
Numbers without * were called inactive; i = inactive; u = inconclusive; x = no result shown; + = active, no number.

SMILES | Efa HMGR inh | Autophagy HCS | INS promoter inh | Insulin prom up
CC(=O)N(c1cccc(Br)c1)c1nc(C)cc(C)c1C#N | x | x | x | 0.02
COC(=O)C1=C(C)N(C)C(=S)NC1c1c(OC)ccc2ccccc12 (configuration not stated) | -4 | + | x | 0.12
Cn1c(C(=O)c2ccccc2[N+](=O)[O-])nc2ccccc21 | -5 | i | 80* | 1.1
CCn1cnc2c(oc3ccccc32)c1=O | 11* | i | x | -0.39
CCOc1ccc(-c2nn(-c3ccccc3)cc2/C=C2\SC(=S)N(C3CCS(=O)(=O)C3)C2=O)cc1 (configuration not stated) | -6 | i | 11 | -0.99
CCOc1cccc2cc(-c3cn4cc(C)ccc4n3)c(=O)oc12 | -1 | + | 10 | -1.1
CCN(CC)c1ccc(-c2n[nH]c(=S)n2-c2ccccc2)cc1 | -7 | i | x | -0.53
CC(C)(C#CC(O)(c1ccccc1)c1ccccc1)N1CCCC1 | -4 | i | 19 | x
CCOC(=O)N1CCN(C(=O)c2ccc(OC)c(S(=O)(=O)N3CCOCC3)c2)CC1 | -3 | i | 78* | -0.02
CCN(CC)CCCNc1nc2cc(OC)c(OC)cc2c2nc(-c3cccnc3)nn12 | -3 | i | 25 | -3.4
O=C1C2C3C=CC(C3)C2C(=O)N1CCc1ccccc1 (configuration not stated) | -1 | i | 0 | 3.3*
O=C(CCn1c(=O)oc2ccccc21)NCCN1CCc2ccccc2C1 | -1 | i | -31 | 0.07
Cc1cc(C)cc(OCC(=O)O/N=C(\N)c2ccccc2Cl)c1 | x | x | x | 0.16
O=C(Cc1ccccc1Cl)N1CCN(c2ncccn2)CC1 | -3 | i | 42 | -0.51
COc1ccc(CN=C(C)c2c(C(F)(F)F)[nH]n(-c3nc4ccccc4s3)c2=O)cc1 | -4 | + | 23 | -0.37
COc1ccccc1N1CCN(S(=O)(=O)c2ccccc2)CC1 | -14 | i | -9 | 1.3
CC1CCN(C(=O)CN2C(=O)c3cccc4cccc(c34)C2=O)CC1 | 5 | i | -9 | 0.03
CC(C)(CNS(=O)(=O)c1ccc(Cl)cc1)N1CCCCC1 | -6 | i | 0 | 3.6*
CN1CCN(C(=O)CC2(CC(=O)O)CCCC2)CC1 | 13* | i | -33 | 0.6
CCOc1ccccc1NC(=O)Cc1ccccc1OC | 3 | i | 81* | -0.35
CCOc1ccc(S(=O)(=O)N(C)C)cc1-c1nc2c(C(C)(C)C)nn(C)c2c(=O)[nH]1 | -5 | i | 20 | 0.27
O=c1c2nncn2c2cc(C(F)(F)F)ccc2n1CCNc1ncc(C(F)(F)F)cc1Cl | x | x | x | -0.69
CCN(CC)CCNC(=O)c1cccc(NC(=O)C(=O)c2cc(Br)ccc2NC(C)=O)c1 | -5 | + | 67 | -2
N#C/C(=C\c1ccc(/C=C(/C#N)c2nn(CCO)c(N)c2C#N)cc1)c1nn(CCO)c(N)c1C#N | -10 | + | x | x
CCc1ccc(-n2c(=O)c3ccccc3n(CC(=O)NCc3ccco3)c2=O)cc1 | 2 | i | -78 | -0.49
SMILES | Efa HMGR inh | Autophagy HCS | INS promoter inh | Insulin prom up
O=C(c1ccccc1)c1coc2c1C(=O)c1ccccc1C2=O | -1 | i | -80 | 0.05
Cc1cccc(C)c1NC(=O)COC(=O)Cc1ccsc1 | -6 | i | 67* | x
O=C(OCCN1C(=O)c2ccccc2C1=O)c1ccco1 | -9 | i | 59 | x
FC(F)(F)c1ccc2c(c1)NCC1CCCN21 (configuration not stated) | 1 | + | x | 0.17
COc1ccccc1C(=O)OCc1c(F)cccc1Cl | 1 | i | -11 | x
Cc1ccc(Nc2nc(CSc3n[nH]c(N)n3)cs2)cc1 | x | x | x | -1.3
COc1cccc2cc(-c3cn4ccc(C)cc4n3)c(=O)oc12 | x | i | 29 | x
O=C(O)CCC(=O)NC(c1ccccc1)c1ccccc1 | 14* | i | x | 1.1
CC(C)(C)C1CCc2sc(C(=O)NNC(=O)CCl)cc2C1 (configuration not stated) | 3 | i | x | 1.2
CCCCCCN(C(=O)CCCCCN1C(=O)NC(c2ccc(-c3ccccc3)cc2)C(C(=O)OCc2ccccc2)=C1C)C(C)C(=O)NCCCC (configuration not stated) | -7 | + | 0 | -0.33
COc1ccc(/C=C/C(=O)CC(O)(c2ccccc2)C(F)(F)F)cc1 (configuration not stated) | -11 | i | 85* | -0.69
CC(=O)c1ccc(Nc2cc(C)nc3c(C)cc(C)cc23)cc1 | 2 | + | x | x
Cc1cccc(C)c1NC(=O)COC(=O)COc1ccc2c(C)cc(=O)oc2c1 | 0 | i | 60* | 0.2
CCOC(=O)Cn1cc(C#N)c2cccc(CC)c21 | -9 | i | x | -0.34
O=C(Cn1cc(C(=O)C(F)(F)F)c2ccccc21)N1CCOCC1 | 14* | i | x | 0.02
CCN(C(=O)CN1CCN(c2ccccc2)CC1)c1c(N)n(Cc2ccccc2)c(=O)[nH]c1=O | -4 | i | x | -1.1
O=C(NCCCN1CCN(c2ccccc2F)CC1)C1CCCN(S(=O)(=O)c2cnc[nH]2)C1 (configuration not stated) | -5 | + | x | 1
COc1ccccc1C(=O)C1CCCN(C(=O)c2cccc(-n3cccn3)c2)C1 (configuration not stated) | 0 | i | x | -0.81
Cc1c(NC(=O)c2cnn3cccnc23)c(=O)n(-c2ccccc2)n1C | -1 | i | 75* | -0.6
CN(C)S(=O)(=O)c1ccc2c(c1)c(=O)c(C(=O)N1CCOCC1)cn2C | 2 | x | x | 1
CCc1ccc(OCC(=O)NC(=S)Nc2ccc(F)cc2)c(Br)c1 | -2 | i | x | -0.78
CC(C)n1c(O)c(N=Nc2ccc(Cl)nn2)c2ccccc21 | -4 | + | -94 | 0.59
O=C(NNC(=O)c1ccc(NC(=O)c2ccccc2)cc1)c1ccccc1 | 0 | i | x | -0.14
N#CC1(c2ccc(NC(=O)c3ccccc3)cc2)CCCC1 | 13* | i | x | 0.23
C/C(=N\N=C(N)N)c1ccc(C)c(C)c1 | x | x | x | 0.12
O=C(CSc1nnnn1-c1ccccc1)Nc1ccc(N2CCOCC2)c(Cl)c1 | 15* | i | -5 | -0.29
Cc1cc(/C=C2\Sc3ccccc3N2C)cc(C)[n+]1CC1CCCO1 (configuration not stated) | 0 | + | x | u
CC1CCCCN1C(=O)Cn1cc(/C=C2/C(=O)Nc3ccccc32)c2ccccc21 (configuration not stated) | -9 | i | 38 | 0.17

From PubChem BioAssay
